These results are taken from PubChem BioAssay (NCATS).

Structures are written as SMILES. Where “and” joins values, the source holds several entries; their conditions need not be identical. Identical values can stand only once. Inconclusive results are not listed. A number with no mark means an inactive call. Calls of active or inactive are those of the source. Calls come from the whole dose curve; as a rule, active = well fitted inhibition curve with a large enough effect; inconclusive = small, poorly fitted or top-dose-only effect; inactive = flat fitted curve, though single readings scatter.

The subject of one assay is HEK293. The assay can be described thus: Cytotoxic Profiling of Annotated Libraries Using Quantitative High-Throughput Screening (AID 1296008). Particulars: Five cell lines viability, CellTiter-Glo ATP luminescence, 48-72 h; max response: active compounds read low. Summed up: (§1)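 Cells exposed to compounds for 48 or 72 hr at 37 degrees Celsius. Viability read as ATP-coupled luminescence with CellTiter-Glo after 10 min at room temperature.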
Background: In ATP-based viability assays light output follows the ATP content of the culture.

Assay [1] deals with HaCat. Described as above. The note with it: Five cell lines viability, CellTiter-Glo ATP luminescence, 48-72 h; max response: active compounds read low. Summed up: as §1
Another assay concerns NIH3T3. Described as above. The note with it: Five cell lines viability, CellTiter-Glo ATP luminescence, 48-72 h; max response: active compounds read low. Summed up: as §1
The test system of another assay is MCC-13. The assay can be described thus: qHTS assay to identify novel small-molecules to repurpose for Merkel cell carcinoma treatment (AID 1296009). The note with it: MCC and control cell lines, CellTiter-Glo viability, 72 h; series mostly up to 46 µM. The method, boiled down:
(§2)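 Dose-response viability screen; 72 hr exposure at 37 degree celsius; CellTiter-Glo added, 10 min room temperature, luminescence read; RLUs scaled between no-cell and DMSO wells.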
A general note: qHTS replaces the single test concentration by a dilution series.

The test system of the next assay is MCC-26. Described as above. Particulars: MCC and control cell lines, CellTiter-Glo viability, 72 h; series mostly up to 46 µM. Summed up: as §2
A further assay concerns CRL-7250. Put plainly: Cytotoxic Profiling of Annotated Libraries Using Quantitative High-Throughput Screening (AID 1296008). Particulars: Five cell lines viability, CellTiter-Glo ATP luminescence, 48-72 h; max response: active compounds read low. Summed up: as §1
A further assay relates to KB-3-1. The assay is described as above. The note with it: Five cell lines viability, CellTiter-Glo ATP luminescence, 48-72 h; max response: active compounds read low. The method, boiled down:
as §1

The test system of assay [2] is HACAT. Put plainly: qHTS assay to identify novel small-molecules to repurpose for Merkel cell carcinoma treatment (AID 1296009). The note with it: MCC and control cell lines, CellTiter-Glo viability, 72 h; at 44.8 µM (top of the series) unless noted. Summed up: as §2
The test system of a further assay is HEK293T. The description is as above. The note with it: MCC and control cell lines, CellTiter-Glo viability, 72 h; at 44.8 µM (top of the series) unless noted. The method, boiled down:
as §2
% is set by controls: 0 for no effect and ±100 for the full control effect; potency is the fitted concentration of half-maximal effect.
Note: nearly all actives have a fitted effect of over 60% in size.

`CC(C)C[C@H](NC(=O)c1cc2ccccc2s1)C(=O)N1CCN(C(=O)[C@H](CO)NS(=O)(=O)c2ccc(Cl)cc2Cl)CC1`: the Potency in the assay with HEK293 is 18.7 µM (active). Moreover, the values for the max response in the assay with HaCat [1] and in the assay with NIH3T3 were -15.5% and -5.73%, respectively. Further, the Potency result in the assay on MCC-13 and in the assay on MCC-26 was “inactive” throughout.

With `O=S(=O)(NCCNCC=Cc1ccc(Br)cc1)c1cccc2cnccc12`, the Potency with HEK293 is 7.43 µM (active). Moreover, the max response is -0.249% with HaCat [1] and -13.9% in the assay with NIH3T3. In addition, the Potency result with MCC-26 is “inactive”.

With `Cc1ccc2c(c1)C(=O)[C@]1(O)CCN(c3ccccc3)C1=N2`, the max response in the assay with HEK293 is -19.6%. The Potency entry in the assay on MCC-13 and in the assay with MCC-26 was “inactive” in each case.

For `CN1N=C(N)c2cn([C@@H]3O[C@H](COP(=O)(O)O)[C@@H](O)[C@@H]3O)c3ncnc1c23`, the Potency is 1.32 µM (active) in the assay on CRL-7250, 3.72 µM (active) with KB-3-1 and 0.418 µM (active) with NIH3T3. Moreover, the Potency result in the assay on MCC-26 was “inactive”.

Regarding `O=C(O)c1ccc(O)c2ncc(N3CCOCC3)cc12`, the max response with HEK293 was 4.93%; with KB-3-1 it was 3.25%. The compound was classed as inactive in the assay with HaCat [1] and in the assay on HACAT [2]. Further, in the assay with MCC-13, the Potency entry is “inactive”.

For the compound `O=C(Nc1ccc(OC(F)(F)F)cc1)c1sccc1NCc1ccnc2ccccc12`, the Potency in the assay with HEK293 is 8.33 µM (active) and 20.6 µM (active). In addition, the compound was classed as inactive in the assay with HaCat [1] and in the assay with HACAT [2]. The Potency result with MCC-13 and in the assay with MCC-26 was “inactive” each time.

Turning to `Oc1cc(O)cc(C=Cc2ccc(O)c(O)c2)c1`, the call in the assay on HEK293 and in the assay with HEK293T was inactive. Besides, the max response in the assay with HaCat [1] is -2.98%; in the assay on KB-3-1, -8.49%; with NIH3T3 it was 3.17%. Also, the Potency entry with MCC-13 and in the assay on MCC-26 was “inactive” each time.

`C[C@@H](O[C@H]1OCCN(Cc2n[nH]c(=O)[nH]2)[C@@H]1c1ccc(F)cc1)c1cc(C(F)(F)F)cc(C(F)(F)F)c1`: the results for the Potency in the assay with HEK293 and in the assay on KB-3-1 were 20.9 µM (active) and 26.4 µM (active), respectively. Further, the max response with HaCat [1] is -38.5%; with NIH3T3, -21.1%. Further, the Potency entry in the assay on MCC-13 and in the assay on MCC-26 was “inactive” each time.

On to `CCN(CC)CCCCNc1nc2cc(Cl)c(Cl)cc2nc1-c1ccc(-c2cccs2)s1`, for which the Potency was 29.6 µM (active) with HEK293 and 13.2 µM (active) in the assay with KB-3-1. Also, the Potency entry with MCC-26 was “inactive”.

As to `CC(C)n1c(C=C[C@H](O)C[C@H](O)CC(=O)O)c(-c2ccc(F)cc2)c2ccccc21`, the Potency with CRL-7250 is 2.64 µM (active); with KB-3-1 it was 11.8 µM (active); in the assay on NIH3T3 it was 16.6 µM (active); with MCC-26, 20.9 µM (active).

With `Cc1cccc(-c2[nH]c(C(C)(C)C)nc2-c2ccc3c(c2)OCO3)n1`, the Potency is 4.18 µM (active) in the assay with HEK293 and 7.43 µM (active) in the assay on NIH3T3. In addition, the max response in the assay on HaCat [1] was -21.5%.

Turning to `OCCn1cc(-c2ccc3c(c2)CCC3=NO)c(-c2ccncc2)n1`, the max response with HEK293 is 2.25%; in the assay with HaCat [1], 1.64%; with KB-3-1, -5.13%; with NIH3T3, -8.29%. Moreover, the Potency entry with MCC-13 and in the assay on MCC-26 was “inactive” each time.

As for `Cn1c(=O)c(Oc2ccc(F)cc2F)cc2cnc(NC3CCOCC3)nc21`, the results for the max response in the assay on CRL-7250, with KB-3-1 and in the assay on NIH3T3 were -20.5%, -6.47% and -13.2%, respectively. Moreover, the Potency entry in the assay on MCC-13 and in the assay on MCC-26 was “inactive” each time.

Consider `N=C1SC(=Cc2ccc(-c3ccc4c(c3)C(=O)NC4=O)o2)C(=O)N1c1ccc(Br)cc1`, for which the max response was 1.89% in the assay on HEK293 and 1.79% with NIH3T3. The compound was called inactive in the assay with HaCat [1], with KB-3-1 and in the assay on HACAT [2]. Besides, the Potency entry with MCC-13 and in the assay on MCC-26 was “inactive” throughout.

With `Cc1ccc(C(=O)N(CCCN)[C@@H](c2oc3cc(Cl)ccc3c(=O)c2Cc2ccccc2)C(C)C)cc1`, in the assay on CRL-7250, the max response was -26.7%. Moreover, the Potency with KB-3-1 is 0.0008 µM (active); with MCC-13 it was 0.0083 µM (active).

`COc1cc2nccc(Oc3ccc(NC(=O)Nc4ccc(F)cc4F)c(F)c3)c2cc1OC`: the max response with CRL-7250 was -18.7%. Also, the Potency result with MCC-13 and with MCC-26 was “inactive” each time.

In the case of `CN(C(Cc1ccc(OS(=O)(=O)c2cccc3cnccc23)cc1)C(=O)N1CCN(c2ccccc2)CC1)S(=O)(=O)c1cccc2cnccc12` (centres undefined), the max response with CRL-7250 was 0.636%; in the assay on KB-3-1, -3.12%; in the assay on NIH3T3 it was -12.5%. The Potency entry in the assay on MCC-13 and with MCC-26 was “inactive” throughout.

For the compound `COc1ccc2cc1Oc1ccc(cc1)C[C@H]1c3cc(c(OC)cc3CCN1C)Oc1c(OC)c(OC)cc3c1[C@H](C2)N(C)CC3`, in the assay on HEK293, the Potency was 11.8 µM (active). Besides, the max response in the assay with NIH3T3 is -30.2%. Moreover, the Potency result with MCC-13 and in the assay with MCC-26 was “inactive” in each case.

For `CC(C)(C)c1nc(-c2cccc(NS(=O)(=O)c3c(F)cccc3F)c2F)c(-c2ccnc(N)n2)s1`, the max response in the assay on HEK293 is -10.3%; with HaCat [1], -2.38%; in the assay with KB-3-1, -15.7% and -13.9%; with NIH3T3, -11.1% and -2.7%. Moreover, the Potency entry in the assay with MCC-13 and in the assay with MCC-26 was “inactive” throughout.

Take `O=C(Nc1ncc(SCCN2CCCC2)s1)[C@]1(c2ccc(S(=O)(=O)C3CC3)cc2)C[C@@H]1C1CCCCC1`: the Potency is 16.6 µM (active) in the assay with HEK293 and 23.5 µM (active) with NIH3T3. Also, the Potency result in the assay on MCC-13 and with MCC-26 was “inactive” each time.

Turning to `O=C(Nc1cccc2c(=O)cc(-c3nn[nH]n3)oc12)c1ccc(OCCCCc2ccccc2)cc1`, in the assay on HEK293, the Potency was 18.7 µM (active). Besides, the compound was classed as inactive with HaCat [1] and in the assay with HACAT [2]. The results for the max response in the assay on KB-3-1 and in the assay on NIH3T3 were -16.8% and -4.19%, respectively. The Potency result in the assay with MCC-13 and in the assay on MCC-26 was “inactive” each time.
